# High-throughput results: PubChem, several laboratories
# Bim-Mcl-1: inhibitors of Bim-Mcl-1 interaction, human; Bead-based flow cytometry, Bim peptide-Mcl-1 binding; inhibition, % at 10 µM; 0.1% of 190,000 active; AID 1009; in the data active means inhibition above about 40%;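 further: 0% = no compound tracer wells and 100% = peptide blocker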
# Target sequence (Q07820 whole entry, looked up): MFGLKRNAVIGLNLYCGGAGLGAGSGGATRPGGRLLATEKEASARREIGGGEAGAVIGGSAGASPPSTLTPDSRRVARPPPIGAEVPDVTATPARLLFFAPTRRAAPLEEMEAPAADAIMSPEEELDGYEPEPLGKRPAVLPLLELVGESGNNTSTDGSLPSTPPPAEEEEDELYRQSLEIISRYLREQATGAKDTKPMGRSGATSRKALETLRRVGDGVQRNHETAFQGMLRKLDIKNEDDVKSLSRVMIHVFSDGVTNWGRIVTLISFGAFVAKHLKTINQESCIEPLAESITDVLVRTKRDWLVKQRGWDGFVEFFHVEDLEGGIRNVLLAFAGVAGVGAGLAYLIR
# Hck-Nef inh: human Hck-Nef kinase inhibition; P08631; inhibition, % at 20 µM; Recombinant Hck-YEEI plus Nef, Z-Lyte FRET kinase assay; 0.68% of 220,000 active; AID 463187;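 active means Hck-Nef kinase inhibition above about 50%, limit read from the data; inactive means inhibition below that limit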;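 further: 0% = DMSO with Hck plus Nef and 100% = Hck alone without Nef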
# 14-3-3 Bad PPI: disrupts binding of bovine 14-3-3 zeta to phospho-Bad peptide | P63103 | 0.71% of 220,000 active | AID 781 | inhibition, % at 21.7 µM | TR-FRET 14-3-3zeta/Dy647-pBad peptide displacement, 1 h;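 active means inhibition above about 70%, limit read from the data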;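 further: 0% = full 14-3-3 plus peptide FRET controls and 100% = background without 14-3-3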
# Target sequence (P63103 whole entry, looked up): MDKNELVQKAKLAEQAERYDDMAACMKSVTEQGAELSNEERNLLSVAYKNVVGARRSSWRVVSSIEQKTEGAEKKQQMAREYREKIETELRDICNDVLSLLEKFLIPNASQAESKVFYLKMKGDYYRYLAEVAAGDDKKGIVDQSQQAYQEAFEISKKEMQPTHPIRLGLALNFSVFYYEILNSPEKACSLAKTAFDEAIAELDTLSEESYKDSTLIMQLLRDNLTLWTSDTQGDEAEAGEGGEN
# Mcl1 Noxa PPI: Mcl-1/Noxa interaction inhibition. Q07820. TR-FRET Mcl-1/Noxa peptide binding, 2 h. inhibition, % at 21.7 µM. 1.5% of 220,000 active. AID 1022;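 active means compounds that cut the protein-peptide binding signal by more than 50% relative to plate controls in a single-dose test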;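 further: His-tagged Mcl-1 with rhodamine Noxa BH3 peptide and terbium anti-His antibody; 0% = Mcl-1 plus Noxa peptide wells and 100% = peptide-only wells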
# eIF4E-4G inh: inhibitors of eIF4E and eIF4G interaction in translation initiation; inhibition, % at 21.7 µM; TR-FRET eIF4E-eIF4GI(517-606) binding, 2 h; P63073+Q04637; 0.37% of 220,000 active;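 active means inhibition above about 30%, limit read from the data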;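 further: 0% = full FRET control wells and 100% = background wells lacking eIF4GI fragment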
# Mcl1 Bid PPI: disrupts binding of human Mcl-1 to Bid peptide | inhibition, % at 21.7 µM | TR-FRET Mcl-1/Bid-Dy647 peptide binding, 1536-well | Q07820 | 0.97% of 220,000 active | AID 1021;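 active means compounds that cut the binding signal by more than half at the single screening dose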;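 further: His-tagged Mcl-1 with europium anti-His antibody binding Bid BH3 peptide; 0% = Mcl-1 plus peptide wells and 100% = peptide-only wells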
# Numbers without * were called inactive; x = not tested or not shown; [ ] = another dose, or the depositor's remark. Only some compounds are listed: those with a hit (about 3.5% of all), similar ones and a draw of the others.
SMILES,Bim-Mcl-1,Hck-Nef inh,14-3-3 Bad PPI,Mcl1 Noxa PPI,eIF4E-4G inh,Mcl1 Bid PPI
CCOc1ccc(NC(=O)CN2C(=O)/C(=C3\SC(=S)N(C4CCS(=O)(=O)C4)C3=O)c3ccccc32)cc1 (stereo not drawn),x,74*,67,68*,6,81*
COc1cccc(NS(=O)(=O)c2ccc3[nH]cc(C(=O)N(C)Cc4ccco4)c(=O)c3c2)c1,0,2,44,10,-8,58*
Cc1nn(C)c(Oc2cccc(C(F)(F)F)c2)c1C=O,-1,25,-4,6,-2,-5
COc1c(Cl)cc(Br)c(OC)c1C(=O)NC(=O)Nc1nc(C)cc(C)n1,x,11,-1,23,2,-16
CCc1c(C)c2cc(Cl)c(O)c(CN3CCCCC3)c2oc1=O,2,118*,x,20,x,-60
Cc1c(C(=O)OCCOC(C)C)[nH]c2c1C(=O)CC(c1ccco1)C2 (stereo not drawn),-1,4,3,27,-2,-29
CCOC(=O)COc1cc(N)c(Cl)cc1Cl,1,25,-14,23,2,-6
C=CCc1ccc(OCCOCCOc2cccc3ccc(C)nc23)c(OC)c1,1,1,74*,16,10,80*
CCCCCC(=O)Nc1ccc(N2CCN(C(=O)c3ccccc3)CC2)cc1,-4,-6,82*,2,4,-49
COc1ccc(NC(=O)c2cc(-c3ccco3)nc3ccccc23)cc1S(=O)(=O)N1CCOCC1,x,33,49,101*,38*,-25
COc1cc(-n2c3nc4ccccc4nc3c3c(=O)n(Cc4ccco4)cnc32)cc(OC)c1OC,x,-9,x,x,x,x
CC(C)=CCc1c(O)ccc2c1OC(c1ccc(O)c(O)c1)CC2=O (stereo not drawn),-1,19,3,33,3,-6
COc1cc(/C=N/N2C(=O)c3ccccc3C2=O)ccc1O,0,1,3,27,8,-34
O=C(N/N=C/c1ccc(O)c(O)c1)c1cccc(S(=O)(=O)N2CCCCC2)c1,0,-4,-7,56*,4,-21
O=C(NCC1(N2CCCCC2)CCCCC1)C1CC(=O)N(c2ccc3c(c2)OCCO3)C1 (stereo not drawn),-3,7,-6,32,-1,-26
COc1ccc(C(N)CCc2ccc(C)o2)cc1 (stereo not drawn),0,2,88*[fluorescence artefact?],20,-3,-65
Cc1cc(=O)oc2cc(NC(=O)CC3(CC(=O)O)CCCC3)ccc12,x,2,4,11,1,9
O=C(Nc1ccc(N2CCCCC2)cc1)c1ccc(F)cc1F,x,-6,0,2,9,-26
CCCC(C(=O)O)N1C(=O)/C(=C/c2cccn2C)SC1=S (stereo not drawn),-2,4,-9,52*,4,1
COc1ccccc1N1CCN(C(=O)COc2cc(C)cc(C)c2)CC1,-3,-44,-8,3,2,-23
COc1ccc(NC(=O)C(=S)NC2CCCCC2)cc1,-4,8,-2,20,1,-26
O=C(Oc1cccnc1)c1ccco1,-2,-19,81*,0,-1,39
CS(=O)(=O)C1=NSC2=NC(=O)/C(=C\c3cccn3-c3ccc(Cl)cc3)C(=N)N21,14,7,1,92*,7,-14
CSCCC(NC(=O)c1cccc(S(=O)(=O)N2CCOCC2)c1)C(=O)Nc1cccc(C)c1 (stereo not drawn),-1,-2,-3,-6,-11,-58
Cc1ccc(-n2c(=O)c3sccc3n(CC(=O)N3CCCC3)c2=O)cc1,0,-3,15,-10,-5,-9
SMILES,Bim-Mcl-1,Hck-Nef inh,14-3-3 Bad PPI,Mcl1 Noxa PPI,eIF4E-4G inh,Mcl1 Bid PPI
Cc1ccc(C(=O)N[C@@H](C)CN2C3=NC[C@H](C)N3C[C@H]2Cc2ccc(O)cc2)cc1Br,x,2,1,14,-8,-36
COc1ccc(-c2ccc(-c3noc(-c4ccccc4F)n3)c(OC)n2)cc1,2,-10,-4,x,-39,56*
CC(OC(=O)Cc1c(F)cccc1Cl)C(=O)NCCC1=CCCCC1 (stereo not drawn),-5,1,-21,13,0,-29
O=C(c1cnn(C(=O)c2ccc(O)cc2)c1)c1ccccc1O,-2,44,-19,13,6,-32
O=C(O)CSc1ccccn1,-4,-1,9,16,33*,-3
O=c1ccc2cc3c4c(c2o1)CCCN4CCC3,5,14,8,10,9,-15
COc1ccc(CN2CCN(C(=O)c3ccco3)CC2)cc1OC,-3,-34,31,37,1,32
Cc1cccc(C)c1NC(=O)CSc1nnc(-c2ccco2)c(-c2ccco2)n1,2,6,17,102*,14,46
NCCc1nnc(SCC(=O)c2ccc(Cl)cc2)o1,x,20,1,-4,2,-7
Cc1ccc(C(=O)Oc2ccc(C(=O)COC(=O)C3CC(=O)N(Cc4ccco4)C3)cc2)cc1 (stereo not drawn),0,8,19,-216,5,57*
COc1cccc(CNC(=O)C23CN(Cc4ccccc4)CC2C(c2ccc([N+](=O)[O-])cc2)=NO3)c1 (stereo not drawn),16,3,71*,25,-4,-9
O=C(NCCN1CCN(c2ccccc2)CC1)c1ccc2c(c1)[nH]c(=S)n1c3ccccc3nc21,-2,29,19,51*,4,9
O=C(O)C1CCN(c2ccc(S(=O)(=O)N3CCOCC3)cc2[N+](=O)[O-])CC1,1,6,89*,21,-5,-19
Cc1noc(NS(=O)(=O)c2ccc(NC(=O)CSc3nc4ccccc4s3)cc2)c1C,2,1,3,64*,0,9
O=C(O)/C=C/C(=O)Nc1ccc(NC(=O)c2ccccc2)c(Cl)c1,2,6,96*,16,2,-10
NC(=O)C1CCN(C(=O)COc2ccc3ccccc3c2)CC1,-4,9,-5,2,-5,-6
CN1/C(=C/C2CC(=O)N(c3cccc4ccccc34)C2=O)C(C)(C)c2ccccc21 (stereo not drawn),0,-13,9,54*,2,-38
O=C(N/N=C/c1cccc([N+](=O)[O-])c1)C1CC1c1ccccc1 (stereo not drawn),-2,1,6,4,4,1
O=C(c1cccnc1)N1CCN(CCCc2ccccc2)CC1,2,2,72*,28,8,22
CC(=O)Nc1ccc(OCCOc2ccc(/C=C3/C(=N)N4C=CSC4=NC3=O)cc2)cc1,-7,-3,22,49,13,36
CCOc1ccc(NC(=S)N(CCN2CCOCC2)Cc2ccc3c(c2)CCCN3CC)cc1,-1,36,-12,12,1,-61
COc1ccccc1C1NC=C([N+](=O)[O-])C=C1[N+](=O)[O-] (stereo not drawn),-7,4,22,77*,-14,-1
CN(C)/C=C\C(=C/C(=O)C(F)(F)F)Nc1ccccc1Oc1ccccc1,0,-9,-4,67*,-8,-12
COc1ccc(CCNC(=O)c2cn3ccc(C)cc3n2)cc1OC,-2,1,6,4,2,-9
